PNC assembly inh: perinucleolar compartment assembly inhibition | 3.1% of 140,000 active | AID 2417 | PC3M PTB-GFP, PNC prevalence imaging, 16 h; hits give low values | activity change (PNC), negative = inhibition, % at 10 µM;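 active = readout at or below -70, meaning at least 70% loss of cells showing the perinucleolar compartment, a nuclear body marking cancer cells; inconclusive = readout between -30 and a set limit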
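Read-out is percentage of cells bearing a perinucleolar compartment, from automated 20x imaging of fixed, Hoechst-stained PC3M PTB-GFP cells. Cells were seeded 4 h, then exposed 16 h to compound (23 nl of library stock) in duplicate plates.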
HPGD inh: blocks human HPGD enzyme activity | P15428 | purified HPGD, NADH fluorescence kinetic, PGE2 substrate | Potency, µM, usual class: inhibitors | 4.3% of 150,000 active | AID 894
Target sequence (P15428 whole entry, looked up): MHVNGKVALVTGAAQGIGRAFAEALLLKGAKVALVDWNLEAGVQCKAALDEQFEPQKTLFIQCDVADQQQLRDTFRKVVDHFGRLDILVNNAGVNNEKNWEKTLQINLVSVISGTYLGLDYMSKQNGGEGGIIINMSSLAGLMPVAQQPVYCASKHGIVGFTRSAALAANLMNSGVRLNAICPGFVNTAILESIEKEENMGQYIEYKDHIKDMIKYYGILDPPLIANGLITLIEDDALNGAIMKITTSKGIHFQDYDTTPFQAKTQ
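NADH formation kinetics: reaction with 30 uM PGE2 and 1 mM NAD+ (final), 20 nM enzyme, Tris-HCl pH 8 with Tween 20, after 15 min compound preincubation at room temperature. Fluorescence change, last versus first of five reads.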
ALDH1A1 block: ALDH1A1 (human) enzyme inhibition. Purified ALDH1A1, NADH fluorescence, propionaldehyde substrate. Potency, µM (doses to about 75.3 µM), actives largely listed as inhibitors. 7.3% of 220,000 active
Target sequence (P00352 whole entry, looked up): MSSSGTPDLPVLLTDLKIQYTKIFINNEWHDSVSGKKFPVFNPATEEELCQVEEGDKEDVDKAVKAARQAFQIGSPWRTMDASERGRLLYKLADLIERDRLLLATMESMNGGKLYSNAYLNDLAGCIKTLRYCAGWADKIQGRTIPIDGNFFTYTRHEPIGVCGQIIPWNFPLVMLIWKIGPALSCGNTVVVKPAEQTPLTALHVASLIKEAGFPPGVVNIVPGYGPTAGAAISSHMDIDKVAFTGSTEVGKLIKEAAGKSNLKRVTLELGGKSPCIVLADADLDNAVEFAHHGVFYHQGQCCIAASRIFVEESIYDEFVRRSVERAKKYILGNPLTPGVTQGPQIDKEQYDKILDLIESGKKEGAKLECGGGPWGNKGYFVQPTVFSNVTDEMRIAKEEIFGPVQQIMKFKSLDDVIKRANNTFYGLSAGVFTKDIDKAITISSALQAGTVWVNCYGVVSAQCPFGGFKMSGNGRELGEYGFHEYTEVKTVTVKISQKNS
IMPase cell inh: cell-permeable inhibitors of inositol monophosphatase (IMPase) | inhibition (IP1 accumulation), % at 46.1 µM | P97697 | CHO-M1 cells, IP1 accumulation, HTRF TR-FRET ratio | 120,000 tested, under 10 active | AID 901; active = well fitted curve in the direction sought with a large enough effect in the signal ratio, not every such curve was filed as active; inconclusive = small, poorly fitted or top-dose-only effect, or a change in a side signal; inactive = no such curve, though single readings can be large or run the other way; the % refers to the signal ratio;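 note: cells stimulated with carbachol in lithium chloride buffer; higher means more IMPase inhibition seen as more IP1 and lower FRET ratio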
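CHO-M1 cells (CHO stably expressing M1 receptor), compound up to 46 uM final, stimulated with carbachol (50 uM as added) in buffer with 50mM LiCl, pH 7.4, 30 min at 37C. Cytosolic IP1 read by TR-FRET; AC50 from Hill fits.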
IMPase Li inh: membrane-permeable IMPase blocker, potentiated with lithium; CHO-M1 cells, IP1 TR-FRET (IP-One), carbachol + lithium; Potency, µM (top dose mostly 59.4 µM), actives largely listed as inhibitors; 0.35% of 210,000 active; active = well fitted inhibition curve with a large enough effect; inconclusive = small, poorly fitted or top-dose-only effect; inactive = no such curve, though single readings can be large or run the other way;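 note: IP1 builds up when IMPase is blocked and the TR-FRET signal falls; nearly all actives have a fitted effect of over 50% in size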
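Concentration–response in CHO-M1 cells, lithium-potentiated; 30 min at 37C. IP1 detected by competitive TR-FRET after 10 min lysis at RT. Hill-fitted AC50.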
Numbers stand for hits; 0 = inactive; ? = inconclusive; - = not tested or not shown; [ ] = remark or other dose. Rows were chosen to be rich in hits. Some 11% of all compounds tested hit in one or more screens of this group. Unless noted, calls come from the whole dose curve; as a rule, active = well fitted inhibition curve with a large enough effect (not every such curve was filed as active); inconclusive = small, poorly fitted or top-dose-only effect, or another doubt; inactive = no such curve, though single readings can be large or run the other way.

SMILES | PNC assembly inh | HPGD inh | ALDH1A1 block | IMPase cell inh | IMPase Li inh
CCOc1cc(CNc2ccc(O)cc2)cc(Cl)c1OCc1ccccc1 | - | - | - | 0 | -
NC(N)=Nc1ccc(-c2ccc(N=C(N)N)cc2)cc1 | - | 0 | 0[13.5 µM] | - | 0
O=C1C(c2cc(=O)c3ccccc3[nH]2)=C(O)c2ccccc21 | 0 | 14µM | 0 | - | 0
COc1ccc(CN2CCNC(=O)C2CC(=O)N2CCCCO2)c(OC)c1 (configuration not stated) | - | - | 0 | - | 0
COc1ccc(C2NC(=O)NC(O)(C(F)(F)F)C2C(=O)c2ccc(C)cc2)cc1 (configuration not stated) | 0 | - | 18µM | 0 | -
NC(=O)NC(=O)[C@H]1CCCC[C@@H]1C(=O)O | - | 0 | 0[13.5 µM] | - | 0
Cc1ccc(C(=O)N2CCCC(c3ccc(Cl)cc3)=N2)cc1 | - | - | 13µM | - | 0
CC[C@H](C)[C@@H](NC(=O)O[C@@H]1Cc2cc(OC)ccc2O[C@H]1c1cccc(OC)c1)C(=O)OC | - | 0 | 0 | - | 0
Clc1ccccc1-c1nn2c(Cn3cnc4ccccc43)nnc2s1 | 0 | 14µM | 20µM | 0 | 0
Fc1ccccc1 | - | 0 | 0 | - | 0
COC(=O)[C@@H]1C(O)[C@@H](C(=O)OC)[C@H](C)N(C)[C@@H]1C (some centres not stated) | - | 0 | 0[13.5 µM] | - | 0
Cc1nc2cnc(N3CCOCC3)nc2n(Cc2ccc(F)cc2)c1=O | - | - | 0 | - | 0
CC1(C)CC(=O)C(C=NCCCO)=C(O)C1 | -87 | 0 | 0 | 0 | 0
COc1ccc(C(=O)OCC(=O)Nc2ccccc2)cc1[N+](=O)[O-] | - | - | ? | - | 0
c1ccc(-c2nc(-c3cccs3)c(NC3CCCCC3)o2)cc1 | - | 0 | 0 | - | 0
COc1cccc(/C=C/C(=O)Nc2ccc3nc4n(c(=O)c3c2)CCCC4)c1OC | - | - | ? | - | 0
O=C(CCN1C(=O)C2CCCCC2C1=O)Nc1ccc(F)c(F)c1F (configuration not stated) | - | - | 10µM | - | 0
C=CCN1C(=O)CN=C1Nc1cc(C)ccc1C | 0 | 0 | 3.5µM | 0 | 0
COc1ccc(-c2cc(C(F)(F)F)nc(SCCC(=O)Nc3ccc(OC)c(OC)c3)n2)cc1 | - | - | - | 0 | -
COc1ccc(Cl)cc1CSc1n[nH]c(C)n1 | ? | 16µM | 0 | 0 | 0
O=C(COC(=O)c1ccc([N+](=O)[O-])o1)Nc1cccc(S(=O)(=O)N2CCOCC2)c1 | ? | 0 | 1µM | 0 | 0
CCOc1ccc(C(=S)N2CCCC2)cc1OC | 0 | 0 | 0 | - | 0
Cc1ccc(-c2nnn(CC(=O)Nc3ccccc3-c3ccccc3)n2)c(-n2cnnn2)c1 | 0 | 0 | 25µM | 0 | 0
CC1(C)CC(=O)C(Sc2ccccc2[N+](=O)[O-])=C(O)C1 | -83 | ? | 7.1µM | - | 0
Clc1ccc(OCc2nn3c(C4CCCCC4)nnc3s2)c(Cl)c1 | -82.1 | 2.82µM | ? | 0 | 0
SMILES | PNC assembly inh | HPGD inh | ALDH1A1 block | IMPase cell inh | IMPase Li inh
CCOC(=O)C(=O)/C(C#N)=C/Nc1ccc(F)cc1 | ? | 0 | 28µM | 0 | 0
CN1C(=O)c2cccc3c(S(=O)(=O)Nc4cccc(C(=O)O)c4)ccc1c23 | - | - | - | 0 | -
COCCCNC(=S)Nc1ccc(C)cc1[N+](=O)[O-] | - | - | ? | - | 0
O=C(NNC(=S)Nc1ccccc1)C1CC1 | 0 | 0 | 0 | ? | 0
O=c1cc(/C=C/c2ccccc2)oc2ccccc12 | 0 | ? | ? | 0 | 0
CNC/C(Cl)=N/S(=O)(=O)c1ccc(C)cc1 | - | 0 | ? | - | 0
Cc1onc(-c2c(F)cccc2Cl)c1C(=O)Nc1ccc(OC(C)C)cc1 | - | - | - | 0 | -
CC(=O)c1cccc(N=c2scc(-c3ccc(S(=O)(=O)N4CCOCC4)cc3)n2CCO)c1 | 0 | 0 | 25µM | - | 0
COc1ccccc1N(CC(=O)Nc1ccc2c(c1)OCO2)S(=O)(=O)c1ccccc1 | 0 | 0 | 0 | 0 | 0
CO[C@@H]1c2cc(F)ccc2/C(=C\CCOC(=O)C/C=C/c2ccccc2)[C@H]1C | - | 0 | 0 | - | 0
O=C(CSc1n[nH]c(-c2cccs2)n1)NCc1ccc2c(c1)OCO2 | ? | 13µM | 0 | 0 | 0
Cc1ccccc1-n1c(SCC(=O)Nc2ccc(Cl)cc2Cl)nc(O)cc1=O | - | - | - | 0 | -
O=C(CSc1cn(Cc2ccccc2)c2ccccc12)Nc1nccs1 | 0 | 0 | 14.1µM | 0 | 0
COc1c(O)c(O)c2oc(-c3ccccc3)cc(=O)c2c1OC | - | - | ? | - | 0
CCOC(=O)/C(C(=O)Nc1ccccc1Br)=C1/NC(C)(C)Cc2ccccc21 | 0 | 0 | 28µM | - | 0
CC1CC2C3CC(F)C4=CC(=O)C=C[C@@]4(C)[C@@]3(F)C(O)C[C@]2(C)[C@]1(O)C(=O)COC(=O)C(C)(C)C (some centres not stated) | - | 0 | 0 | - | 0
Nc1nc(CSc2n[nH]c(-c3ccccc3)n2)nc(Nc2ccccc2)n1 | 0 | 13µM | ? | 0 | 0
CCN(CC)c1ccc(NC(=O)c2ccccc2F)cc1S(=O)(=O)Nc1ccccc1OC | 0 | 14.1µM | 4.47µM | - | 0
COc1ccc(NC(=O)c2ccc(-c3ccc([N+](=O)[O-])cc3)o2)cc1 | - | - | 2.2µM | - | 0
NCCC[C@@H](CC(=O)N[C@@H]1CCNC[C@H]1C(=O)N[C@H](CC(=O)N[C@@H](CCC(=O)O)CC(=O)O)Cc1ccccc1)NC(=O)C[C@H](CO)NC(=O)[C@@H]1CCCC[C@H]1N | - | 0 | 0 | - | 0
Cc1nc(CSc2nsc(/C=C/N(C)C)c2C#N)cs1 | - | - | 6.3µM | - | 0
CCCCSc1nc2c(cc1C#N)CCC2 | 0 | 0 | ? | 0 | 0
COc1ccc(S(=O)(=O)Nc2ccccc2C(=O)NC(C)C)cc1OC | -124 | 0 | 0 | 0 | 0
CCCCC[C@H](O)/C=C/C=C/C/C=C\CCCC(=O)O | - | 0 | 0 | - | 0
CCCC(=O)NCCc1cc2ccc(OC)cc2[nH]c1=O | 0 | 0 | 0 | 0 | 0
COc1ccc(NC(=O)Nc2ccc(C(=O)N3CCOCC3)cc2)c(OC)c1 | - | - | 0 | - | 0
CN(N=O)C(=O)N[C@H]1C(O)OC(CO)[C@@H](O)[C@H]1O (some centres not stated) | - | 0 | 0 | 0 | 0
c1ccc(CCNCc2ccco2)nc1 | - | 0 | 0[13.5 µM] | - | 0
C/C(=N\NC(=S)NCc1ccccc1)c1ccccc1 | 0 | 0 | 0 | - | 0

Screening data as filed in PubChem BioAssay.
